RmlCD inh mix = mixture blocks RmlC and RmlD coupled enzyme activity | RmlC/RmlD coupled enzyme inhibition, 384-well mixture HTS | inhibition, % at 5.5 µM | 110,000 tested, 0.39% active; in the data active = inhibition above about 30%, passing the limit was not always enough; inconclusive = no clear call, values can overlap the other calls
HIV RNase H inh-1 = blocks HIV-1 RNase H cleavage of RNA/DNA duplex; P04585; RT-RNase H RNA/DNA duplex cleavage, fluorescence; inhibition, % at 10 µM; 65,000 tested, 1.9% active; AID 565; in the data active = inhibition above about 50%
HIV RNase H inh-2 = confirmation of HIV-1 reverse transcriptase RNase H inhibitors | shares compounds with HIV RNase H inh-1 | Recombinant RT RNase H, fluorescent RNA/DNA duplex cleavage | inhibition, % at 10 µM | 1,000 tested, 39% active | AID 651; in the data active = inhibition above about 48%; inconclusive = no clear call, values can overlap the other calls
Starred values were filed as active, the others as inactive; i = inactive; ? = inconclusive; . = no result given. The entries come from a sample that favours hits as a whole.

SMILES | RmlCD inh mix | HIV RNase H inh-1 | HIV RNase H inh-2
Cc1nn(C(=O)c2ccco2)c(C)c1CN1C(=O)c2ccccc2C1=O | 8 | -19 | .
COC(=O)c1c(-c2cccnc2)csc1NC(=O)c1cc(C)on1 | -8 | 86* | ?
CSc1nc(-c2ccco2)nn1C(=O)c1ccco1 | 10 | 6 | .
Cc1nc2sccn2c1-c1nc(C2CC2)c(C(=O)c2ccc3c(c2)NC(=O)CO3)s1 | . | -10 | .
OCC[C@@H]1C[C@H](O)[C@@H](O)[C@@]2(CCCO2)O1 | -90 | . | .
O=C1C2CC=CCC2C(=O)N1c1cccc(OS(=O)(=O)c2ccc3ccccc3c2)c1 (stereo unspecified) | -12 | . | .
N#Cc1ccc(OCc2nnc(SCC(=O)N3CCCc4ccccc43)n2-c2ccccc2)cc1 | 3 | 88* | 49
CCOC(=O)c1c(C)oc2c1c(C(c1ccncc1)N1CCOCC1)c(O)c1ccccc12 (stereo unspecified) | 9 | 68* | 6
Cc1cccn2c(=O)c3cc(C(N)=S)c(=N)n(CCCOC(C)C)c3nc12 | 20 | 69* | 9
COc1ccc(S(=O)(=O)NC(C)C(=O)Nc2ccccc2C(F)(F)F)cc1 (stereo unspecified) | 70 | . | .
S=C(c1ccc(Cl)cc1)N1CCOCC1 | 3 | 90* | 58*
CCC(C)/C=C/C1=CC2=C(Cl)C(=O)C3(C)OC(=O)C(C(=O)C(C)C(C)O)C3C2=CO1 (stereo unspecified) | i | . | .
CCn1c(=O)cc(SCC(=O)N2CCOCC2)c2ccccc21 | 13 | -28 | .
c1ccc(N2OCC3Cn4c(nc5ccccc54)C32)cc1 (stereo unspecified) | -11 | . | .
COc1cc2c(cc1OC)C1=NC(=O)CN1C(SCc1ccccc1)=N2 | -13 | . | .
Cn1c(N)c(C#N)c2c(c1=S)CSC(C)(C)C2 | 6 | 19 | .
Cc1nc(-c2ccc(Cl)cc2)sc1C1(C)CC(c2cccc([N+](=O)[O-])c2)=NO1 (stereo unspecified) | 6 | . | .
COc1ccc(S(=O)(=O)NCc2ccccn2)c(Cl)c1Cl | -11 | -14 | .
CCOC(=O)c1sc(NC(=O)CSc2nc(-c3ccco3)cc(C(F)(F)F)n2)c(C#N)c1C | -4 | 76* | ?
CCOC(=O)c1sc(N)nc1-c1ccccc1 | -11 | 71* | 38
COc1ccc(N(CC(=O)NCc2cccs2)S(=O)(=O)c2c(C)n[nH]c2C)cc1 | -17 | -9 | .
COc1ccc(N2CCN(C(CNS(=O)(=O)c3cc(F)ccc3F)c3cccnc3)CC2)cc1 (stereo unspecified) | . | 6 | .
Cc1nc(SCC(=O)c2ccccc2)n[nH]1 | -3 | 59* | 17
COC(=O)CSc1ccccc1C(=O)OC | 22 | -15 | .
Cc1ccc(-n2c(N)c(C(=O)N3CCCCC3)sc2=S)cc1 | 7 | 95* | 75*
SMILES | RmlCD inh mix | HIV RNase H inh-1 | HIV RNase H inh-2
CC(C)CCN1C(=O)c2ccc(C(=O)OCn3nnc4ccccc4c3=O)cc2C1=O | 6 | -14 | .
CC(C)n1cc(/C=C(\C#N)S(=O)(=O)c2ccccc2)c2ccccc21 | 1 | -40 | .
O=C(COc1ccc(Br)cc1)Nc1ccc(-c2nnc(-c3ccco3)o2)cc1 | -7 | 67* | 72*
CC(C)[C@H](NC(=O)[C@H](CCCN=C(N)N)NC(=O)NC(Cc1ccccc1)C(=O)O)C(=O)NC(C=O)CCCN=C(N)N (stereo partly specified) | 2 | . | .
C[n+]1cc(-c2ccccc2)n2c1CCCCC2 | 13 | . | .
N#Cc1ccsc1NC(=O)CN1CCCCCC1 | 4 | . | .
Cc1noc(NS(=O)(=O)c2ccc(NC(=O)CSc3nc4c(cc3C#N)CCCC4)cc2)c1C | -16 | 11 | .
Cc1ccc(C)c(-n2c(N)c(C(N)=O)sc2=S)c1 | 12 | 15 | .
CC(C)(CO)C(O)C(=O)NCCC#N (stereo unspecified) | -8 | . | .
COc1ccc(OC)c(S(=O)(=O)N2CCC(C(=O)Nc3cccc(C(F)(F)F)c3)CC2)c1 | -9 | 12 | .
Cc1ccc(N(CC(=O)Nc2cccc(C)c2)S(=O)(=O)c2cccc3nonc23)cc1 | 10 | 67* | -3
O=C(N1CCOCC1)N1CCC(n2nnc3cc(F)ccc32)CC1 | 14 | 84* | 34
CN(C(=O)CSc1nc2ccccc2n1CCc1ccccc1)C1CCS(=O)(=O)C1 (stereo unspecified) | 10 | 86* | -1
CCOc1ccc(S(=O)(=O)Nc2cc(Sc3ncn[nH]3)c3oc(=O)sc3c2)cc1 | -15 | 88* | 38*
CC(C)c1cc(C(=O)N2CCN(C(c3ccccc3)c3ccccc3)CC2)no1 | . | 74* | 50
OCCN(Cc1ccccc1)Cc1ccc(Cl)cc1Cl | 6 | . | .
CN(C)C(N)=NCCC[C@H](N)C(=O)O | 10 | . | .
O=C(Nc1ccc(-c2noc(COc3ccccc3Cl)n2)cc1)c1ccco1 | 3 | 2 | .
CC(=O)c1cccc(NC(=O)c2cc(-c3ccc(C)cc3)on2)c1 | -14 | 52* | 57*
Cc1nc(CCN2C(=O)c3ccccc3C2=O)cs1 | -16 | . | .
CC1=C(C(=O)Nc2ccc(Cl)cc2)C(c2cccs2)n2nnnc2N1 (stereo unspecified) | 4 | 73* | 5
N#Cc1c(SCC(=O)Nc2nccs2)nc2c(c1-c1ccco1)CCCC2 | -14 | 82* | 61*
CC(C)(C)c1csc(NC(=O)Cn2c(=O)oc3ccccc32)n1 | 10 | 88* | 21
CCOC(=O)c1c(NC(=O)c2ccoc2C)sc2c1CCC2 | -68 | 11 | .
CC(C)=CCC12Oc3cc(O)ccc3C1(O)Oc1cc3c(c(O)c1C2=O)C=CC(C)(C)O3 (stereo unspecified) | 6 | . | .
SMILES | RmlCD inh mix | HIV RNase H inh-1 | HIV RNase H inh-2
Cc1nnc(SC2CC(=O)N(c3ccccc3)C2=O)s1 (stereo unspecified) | -13 | . | .
CC(C)Oc1ccc(/C(O)=C2/C(=O)C(=O)N(CCCN3CCOCC3)C2c2ccncc2)cc1 (stereo unspecified) | . | -2 | .
COc1ccc(CCNC(=O)C2CC3Cn4c(nc5ccccc54)C3N2Cc2ccccc2)cc1 (stereo unspecified) | 10 | . | .
CCOC(=O)c1c(NC(=O)c2cc(C3CC3)on2)sc2c1CCCC2 | . | 84* | 94*
CCn1c(-c2ccc(C)cc2)n[nH]c1=S | 5 | . | .
Cc1ccccc1-n1c(C)nc2ccccc21 | 8 | -19 | .
CC1(C)Oc2ccc(C(=O)NC3CCCC3)cc2N(CC(=O)NC2CCCCC2)C1=O | 7 | 73* | 48
O=C(Nc1ccc(Cl)cc1)OCCn1nnnc1C(c1ccccc1Cl)N1CCOCC1 (stereo unspecified) | -5 | . | .
Cc1oc(-c2ccc(F)cc2)cc1-c1nn2c(-c3ccco3)nnc2s1 | . | 32 | .
COc1ccc(OC)c(NC(=O)CN2C(=O)c3ccccc3S2(=O)=O)c1 | 6 | -13 | .
CCOc1cc(C2CC(=O)NC(SCC)=C2C#N)ccc1O (stereo unspecified) | 10 | -13 | .
CCN(CC)c1ccc(C(=S)N2CCN(c3ccccc3)CC2)cc1 | 4 | 73* | 26
O=C(c1ccc2c(c1)OCO2)N(c1ccc(Cl)cc1)C1C=CS(=O)(=O)C1 (stereo unspecified) | ? | -2 | .
COc1ccc2cc3cc(C(=O)NCc4ccco4)oc3nc2c1 | 136 | . | .
O=C(CSc1nc2ncc(Br)cc2[nH]1)Nc1ccc2c(c1)OCO2 | 12 | -3 | .
Cc1ccccc1N1C(=O)CC(Sc2nnc(-c3ccccc3)o2)C1=O (stereo unspecified) | 8 | 58* | 45
CSc1nc2c(c(=O)[nH]1)C(c1cccs1)C1=C(CCCC1=O)N2 (stereo unspecified) | 9 | 17 | .
